Unmarked numbers belong to inactive results. Records with an inconclusive call do not appear. Where a call stands in place of a potency, no number is given. The source made the active and inactive calls. Unless noted, calls come from the whole dose curve; as a rule, active = well fitted curve in the direction sought with a large enough effect; inconclusive = small, poorly fitted or top-dose-only effect, or another doubt; inactive = no such curve, though single readings can be large; an effect the other way counts as inactive or inconclusive.
Assays:
[1] = Cell Viability - BJ (AID 421; calls by dose curve;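 note: potency is the fitted concentration of half-maximal effect; cells exposed to compound for 40 hours at 37 °C before readout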); details: BJ fibroblast viability, qHTS
Method in brief: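 Cytotoxicity in human BJ foreskin fibroblasts is scored as loss of cellular ATP after a 40-hour exposure, measured by luciferase luminescence. Controls are DMSO and 100 uM tamoxifen.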

[2] = Cell Viability - Jurkat (AID 426;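 active = dose-dependent loss of cell ATP signal giving a full or clear fitted curve, ranked by lower potency value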; note: potency is the fitted concentration of half-maximal effect); details: qHTS
Method in brief: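 Luminescent ATP read-out (CellTiter-Glo, 20 min at room temperature) after 40 hr compound exposure at 37 °C of Jurkat E6-1 cells, 5000/well. Decreased ATP taken as cytotoxicity; AC50 from standard Hill equation.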

[3] = Cell Viability - Hek293 (AID 427;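 active = compounds whose dose-response curve shows a full or clear partial loss of cell viability, called from curve shape rather than a numeric limit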;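 note: potency is the fitted concentration of half-maximal effect; cells exposed to compound for 40 hours at 37 °C before reading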); details: qHTS
Method in brief: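 qHTS, human embryonic kidney (adenovirus-transformed) cells; 40 hr cpd, 37 °C; CellTiter-Glo ATP luminescence. Norm: DMSO = 0, 100 uM tamoxifen = 100% inhibition. Hill-fit AC50.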

[4] = Cell Viability - HepG2 (AID 433; calls by dose curve;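 note: potency is the fitted concentration of half-maximal effect; potency for ATP loss meaning cytotoxicity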); details: qHTS
Method in brief: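 HepG2 cells, 1500 per well, treated 40 hr at 37 °C in complete medium; viability from intracellular ATP by CellTiter-Glo luminescence. Normalized to DMSO and 100 uM tamoxifen; AC50 from Hill fit of qHTS concentration-response.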

[5] = Cell Viability - MRC5 (AID 434; calls by dose curve;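 note: potency is the fitted concentration of half-maximal effect; potency reflects cytotoxicity seen as loss of intracellular ATP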); details: MRC5 lung fibroblast viability, qHTS
Method in brief: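 AC50 values come from Hill-equation fits of intracellular ATP loss, measured by CellTiter-Glo luminescence. Normal lung fibroblasts (MRC5) had 40 hr compound treatment at 37 C, normalized between DMSO and 100 uM tamoxifen.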

[6] = Cell Viability - SK-N-SH (AID 435; calls by dose curve; note: potency is the fitted concentration of half-maximal effect); details: SK-N-SH neuroblastoma cell viability qHTS
Method in brief: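 SK-N-SH neuroblastoma cells (1500/well) treated 40 h at 37 °C in complete medium; viability read as cellular ATP by CellTiter-Glo luminescence. Normalized to DMSO and 100 uM tamoxifen; AC50 from Hill fits of qHTS concentration-response.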

[7] = molecular target: Mitogen-activated protein kinase 10 (Mus musculus) (UniProt Q61831); test: JNK3 AlphaScreen Assay (AID 530; active = well fitted curve in either direction with a large enough effect, not every such curve was filed as active;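 note: kinase came from lysate of stimulated human HepG2 cells; signal reports phosphorylation of biotinylated GST-cJun 1-79 at Ser73 with 10 µM ATP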); details: JNK3 lysate, c-Jun phosphorylation; series mostly up to 57.1 µM
Method in brief: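 Kinase buffer: 20 mM Tris-HCl pH 7.6, 10 mM MgCl2, 1 mM DTT, 0.1 mM Na3VO4, 0.01% Tween-20; ATP 10 uM. Substrate biotin-GST-cJun(1-79), enzyme from activated HepG2 lysates. Detection by Ser73 phospho-antibody AlphaScreen.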

[8] = Cell Viability - N2a (AID 540); details: N2a mouse neuroblastoma cell viability; activity change, negative = cytotoxicity: at 92.2 µM (top of the series); note: nearly all actives have a fitted effect of over 45% in size
Method in brief: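 N2a mouse neuroblastoma, 1500 cells/well, 5 hr settle; compound 40 hr, 37 °C; CellTiter-Glo 20 min RT; luminescence; Hill-fit AC50.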

[9] = Cell Viability - NIH 3T3 (AID 541); details: NIH 3T3 cell viability, qHTS; activity change, negative = cytotoxicity: at 92.2 µM (top of the series); note: nearly all actives have a fitted effect of over 25% in size
Method in brief: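 qHTS format; 40 hr compound exposure, 37 °C; CellTiter-Glo luminescence (cellular ATP) read-out after 20 min at RT. Decrease in ATP = cytotoxicity; AC50 from standard Hill fit.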

[10] = Cell Viability - HUV-EC-C (AID 542); details: HUV-EC-C endothelial cell viability, qHTS; series mostly up to 92.2 µM; note: nearly all actives have a fitted effect of over 35% in size
Method in brief: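 Luminescent ATP read-out (CellTiter-Glo, 20 min room temperature) after 40 hr compound treatment of HUV-EC-C cells at 37 °C. Concentration-response data fitted with the standard Hill equation to give AC50; tamoxifen and doxorubicin served as positive controls.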

[11] = Cell Viability - H-4-II-E (AID 543); details: H-4-II-E rat hepatoma viability; series mostly up to 92.2 µM; note: nearly all actives have a fitted effect of over 35% in size
Method in brief: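 qHTS, rat hepatoma H-4-II-E, 1500 cells/well; 40 hr compound exposure, 37 °C; CellTiter-Glo ATP luminescence after 20 min RT; AC50 by standard Hill fit.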

[12] = Cell Viability - SH-SY5Y (AID 544); details: SH-SY5Y neuroblastoma cell viability; viability change, negative = cytotoxic: at 92.2 µM (top of the series); note: nearly all actives have a fitted effect of over 55% in size
Method in brief: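 SH-SY5Y, 1500 cells/well, 5 hr pre-incubation 37 °C; cpd 40 hr 37 °C; CellTiter-Glo 20 min RT; luminescence (ATP) read. qHTS concentration-response, Hill fit → AC50. Tamoxifen, doxorubicin as positive controls.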

[13] = Cell Viability - Renal Proximal Tubule (AID 545); details: renal proximal tubule cells viability, primary cells of rat origin; series mostly up to 91.7 µM; note: nearly all actives have a fitted effect of over 40% in size
Method in brief: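 Rat renal proximal tubule primary cells, 1000/well, exposed to compounds for 40 hr at 37 °C in complete medium; cellular ATP read by CellTiter-Glo luminescence. AC50 from concentration-response fitted with standard Hill equation.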

[14] = Cell Viability - Mesenchymal (AID 546); details: mesenchymal cells viability, qHTS; series mostly up to 91.7 µM;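 note: cells exposed to compound for 40 hours before reading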
Method in brief: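 CellTiter-Glo luminescence (intracellular ATP, 20 min room temperature) after 40 hr compound exposure at 37 °C of 1000 glomerulus-derived human kidney mesenchymal cells/well; AC50 values obtained by fitting qHTS concentration-response data to the Hill equation.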

[15] = Cellular Toxicity (caspase-3) HepG2 (AID 654); details: HepG2 caspase-3 activation, luminescence; series mostly up to 92.2 µM;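 note: cells exposed to compound for 16 hours before reading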
Method in brief: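 Luminescent Caspase-Glo 3/7 readout after 16 hr compound exposure of human hepatocellular carcinoma HepG2 cells at 37 °C; qHTS concentration-response, normalized DMSO = 0%, 100 uM tamoxifen = 100%; AC50 by standard Hill equation.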

[16] = Cellular Toxicity (caspase-3) Jurkat (AID 655); details: Jurkat caspase-3 activation, luminescence; caspase-3 activation: at 92.2 µM (top of the series), DMSO = 0%, tamoxifen = 100%;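 note: cells exposed to compound for 16 h at 37 °C before reading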
Method in brief: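 Jurkat cells (5000/well) in complete medium exposed 16 h at 37 C; caspase-3/7 activity read by Caspase-Glo luminescence after 20 min at room temperature. Normalized to DMSO and 100 uM tamoxifen; AC50 from Hill fits.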

[17] = Cellular Toxicity (caspase-3) SHSY5Y (AID 657); details: SH-SY5Y caspase-3 activation, DMSO zero, 10 µM staurosporine = 100%; series mostly up to 91.7 µM
Method in brief: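 SH-SY5Y human neuroblastoma cells, 1500/well, exposed to compound for 16 hours at 37 °C in complete medium. Caspase-3/7 activity read by Caspase-Glo luminescence after 1 hr at room temperature, normalized to DMSO and 10 uM staurosporine; AC50 from Hill fit.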

[18] = Cellular Toxicity (caspase-3) BJ (AID 658); details: BJ fibroblasts, luminescence, normalized: DMSO 0%, staurosporine 100%; series mostly up to 91.7 µM
Method in brief: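 Caspase-Glo 3/7 luminescence, read 1 hr after reagent at room temperature, in normal BJ fibroblasts exposed 16 hours at 37 °C. AC50 values from Hill-equation concentration-response, scaled between DMSO basal and 10 uM staurosporine as 100%.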

[19] = Cellular Toxicity (caspase-3) HUV-EC-C (AID 656); details: HUV-EC-C cells, caspase-3 activation (apoptosis), vehicle = 0, 100 µM tamoxifen = 100%; series mostly up to 92.2 µM
Method in brief: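 HUV-EC-C cells (1000/well) in complete medium, compound-treated 16 h at 37 °C; caspase-3/7 activity read by Caspase-Glo 3/7 luminescence. Normalized to DMSO (basal) and 100 uM tamoxifen (100%); AC50 from Hill-equation concentration-response fits.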

[20] = Cellular Toxicity (caspase-3) MRC-5 (AID 659); details: MRC-5 cells, luminescence, normalized: DMSO 0%, 10 µM staurosporine 100%; series mostly up to 91.7 µM
Method in brief: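 Luminescent Caspase-Glo 3/7 read-out (1 h, room temperature) after a 16 h, 37 °C compound exposure of MRC-5 lung fibroblasts at 1500 cells/well. Concentration-response AC50 from Hill equation; 0% DMSO, 100% 10 uM staurosporine.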

C[C@@H]1CC2(OC[C@]3(C)O[C@H]23)O[C@H]2C[C@@]3(C)[C@@H]4CC[C@H]5C(C)(C)C(O[C@@H]6OC[C@@H](O)[C@H](O)[C@H]6O)CC[C@@]56C[C@@]46CC[C@]3(C)[C@@H]12 (some centres not stated)
Potency [1]: > 92 µM | Potency [2]: > 92 µM | Potency [3]: > 92 µM | Potency [4]: > 92 µM | Potency [5]: > 92 µM | Potency [6]: > 92 µM | outcome [7]: inactive | activity change, negative = cytotoxicity [8]: 11% | Potency [9]: inactive | Potency [10]: inactive | Potency [11]: inactive | Potency [12]: inactive | Potency [13]: inactive | Potency [14]: inactive | Potency [15]: inactive | caspase-3 activation [16]: 2.9% | outcome [17]: inactive | outcome [18]: inactive

O=C(Cl)c1c(Cl)cccc1Cl
Potency [1]: > 92 µM | Potency [2]: > 92 µM | Potency [3]: > 92 µM | Potency [4]: > 92 µM | Potency [5]: > 92 µM | Potency [6]: > 92 µM | outcome [7]: inactive | activity change, negative = cytotoxicity [8]: 1.05% | Potency [9]: inactive | Potency [10]: inactive | Potency [11]: inactive | Potency [12]: inactive | Potency [13]: inactive | Potency [14]: inactive | caspase-3 activation [16]: 2.4% | outcome [17]: inactive | outcome [18]: inactive

CCc1ccccc1
Potency [1]: > 92 µM | Potency [2]: > 92 µM | Potency [3]: > 92 µM | Potency [4]: > 92 µM | Potency [5]: > 92 µM | Potency [6]: > 92 µM | outcome [7]: inactive | activity change, negative = cytotoxicity [8]: -7.66% | Potency [9]: inactive | Potency [10]: inactive | Potency [11]: inactive | Potency [12]: inactive | Potency [13]: inactive | Potency [14]: inactive | outcome [19]: inactive | outcome [17]: inactive | outcome [18]: inactive

O=C(O)c1cccc([N+](=O)[O-])c1
Potency [1]: > 92 µM | Potency [2]: > 92 µM | Potency [3]: > 92 µM | Potency [4]: > 92 µM | Potency [5]: > 92 µM | Potency [6]: > 92 µM | outcome [7]: inactive | activity change, negative = cytotoxicity [8]: -0.379% | Potency [9]: inactive | Potency [10]: inactive | Potency [11]: inactive | Potency [12]: inactive | Potency [13]: inactive | Potency [14]: inactive | Potency [15]: inactive | caspase-3 activation [16]: 0.351% | outcome [17]: inactive | outcome [18]: inactive

CC(C)(c1cc(Br)c(OCC(Br)CBr)c(Br)c1)c1cc(Br)c(OCC(Br)CBr)c(Br)c1 (configuration not stated)
Potency [1]: > 92 µM | Potency [2]: 46.9 µM (active) | Potency [3]: > 92 µM | Potency [4]: > 92 µM | Potency [5]: > 92 µM | Potency [6]: > 92 µM | outcome [7]: inactive | activity change, negative = cytotoxicity [8]: 5.75% | Potency [9]: inactive | Potency [10]: inactive | Potency [11]: inactive | Potency [12]: inactive | Potency [13]: inactive | Potency [14]: inactive | Potency [15]: inactive | outcome [19]: inactive | outcome [17]: inactive | outcome [18]: inactive | outcome [20]: inactive

Cc1ccc2ncccc2c1
Potency [1]: > 92 µM | Potency [2]: > 92 µM | Potency [3]: > 92 µM | Potency [4]: > 92 µM | Potency [5]: > 92 µM | Potency [6]: > 92 µM | outcome [7]: inactive | activity change, negative = cytotoxicity [8]: 3.92% | Potency [9]: inactive | Potency [10]: inactive | Potency [11]: inactive | Potency [12]: inactive | Potency [13]: inactive | Potency [14]: inactive | caspase-3 activation [16]: 0.555% | outcome [19]: inactive | outcome [17]: inactive | outcome [18]: inactive
